The text below walks through data of PubChem BioAssay (NCATS).

Values without a mark were called inactive. Inconclusive results are not listed. A call without a number means that no potency is given here. The source made the active and inactive calls. Calls follow the shape of the dose curve; as a rule, active = well fitted curve in the direction sought with a large enough effect; inconclusive = small, poorly fitted or top-dose-only effect, or another doubt; inactive = no such curve, though single readings can be large; an effect the other way counts as inactive or inconclusive.

System in one test: not listed separately
Put plainly: Primary fluorescence-based thiol-reactive (MSTI) qHTS assay for identification of artifact compounds. (AID 1845221). Also: nearly all actives have a fitted effect of over 65% in size. Also: potency is read from the fitted curve at half-maximal effect. The conditions noted are these: MSTI thiol-reactivity probe, 1 h; series mostly up to 53.8 µM. The method, boiled down: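 Probe: MSTI 4 uM, PBS pH 7.4, 2% DMSO. Incubation 1 h, RT, light-protected. Readout fluorescence 525/598 nm.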
In general terms: qHTS replaces the single test concentration by a dilution series.
As to `Clc1ccc2c(c1)C1=NCCN1c1c(-c3noc(C4CC4)n3)ncn1-2`, the Potency entry was “inactive”.

For the compound `CN(C)c1cccc(-c2c3c(=O)n(-c4ccccc4Cl)[nH]c3cc(=O)n2C)c1`, the Potency was 1.89 µM (active).

For the compound `C=C[C@H]1[C@H](O[C@@H]2O[C@H](CO[C@@H]3OC[C@](O)(CO)[C@H]3O)[C@@H](O)[C@H](O)[C@H]2O)OC=C2C(=O)OCC[C@H]21`, the Potency entry is “inactive”.

`CCC(=O)NS(=O)(=O)c1ccc(-c2c(-c3ccccc3)noc2C)cc1`: the Potency result was “inactive”.

`C[C@@H](OC(=O)/C=C/c1ccc(O)cc1)C1=C[C@]2(C=C[C@@H]3C(C(=O)O)=CO[C@@H](O[C@@H]4O[C@H](CO[C@@H]5O[C@H](CO)[C@@H](O)[C@H](O)[C@H]5O)[C@@H](O)[C@H](O)[C@H]4O)[C@@H]32)OC1=O`: the Potency was 3.98 µM (active).

As to `CC(C)(OC1OC(CO)C(O)C(O)C1O)C1CCC(O)(CO)C2CC(O)C(C)(O)C2C1` (stereo not given), the Potency entry was “inactive”.

On to `COc1cc(/C=C/c2cc(O)cc(O[C@@H]3O[C@H](CO)[C@@H](O)[C@H](O)[C@H]3O)c2)ccc1O`, for which the Potency result is “inactive”.

In the next test the test system is Nanoluciferase (engineered Oplophorus gracilirostris luciferase). Description: Primary Nanoluciferase (NLuc) qHTS assay for identification of artifact compounds. (AID 1845222). Conditions: NLuc-conditioned medium, Nano-Glo luminescence, 5 min; series mostly up to 54.1 µM. The method, boiled down:
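Diluted conditioned medium from NLuc-expressing S16 cells treated with compounds for 15 min at room temperature, then Nano-Glo substrate added; luminescence read after 5 min. Percent inhibition versus no-enzyme and DMSO controls fitted to 4-parameter Hill equation.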
With `O=c1c2ccccc2nc2n1CCC2O` (stereo not given), the Potency entry is “inactive”.

For the compound `CO[C@@H]1CC[C@H](OC[C@]2(COC(=O)c3ccc(C)[nH]3)[C@H](OC(C)=O)CC[C@@]3(C)[C@@H]4CC=C(C)[C@@H](C5=C(O)C(=O)OC5O)[C@]4(C)CC[C@@H]32)O[C@H]1C` (stereo not given in full), the Potency entry is “inactive”.

Turning to `COC(=O)C1=COC(O[C@@H]2O[C@H](CO)[C@@H](O)[C@H](O)[C@H]2O)/C(=C\COC(=O)c2ccc(OC3OC(CO)C(O)C(O)C3O)c(OC)c2)C1CC(=O)OCCc1ccc(O)cc1` (stereo not given in full), the activity, negative = inhibition was 4.63% [at 11.6 µM].

Regarding `CC(=O)c1c(C)cc(O[C@@H]2O[C@H](CO)[C@@H](O)[C@H](O)[C@H]2O)cc1O`, the Potency entry was “inactive”.

As for `CC(C)=CCc1ccc(Oc2c(O)cc(C)cc2CO)c(C(=O)O)c1O`, the Potency entry is “inactive”.

On to `CCc1c(CC(N)=O)c2cc(OCCCP(=O)(O)O)ccc2n1Cc1ccccc1`, for which the Potency entry is “inactive”.

Turning to `COc1ccc(/C=C/C(=O)O[C@@H]2[C@@H](OC(C)=O)[C@@H](OC(C)=O)[C@H](O[C@H]3[C@@H]4C=CO[C@@H](O[C@@H]5O[C@H](CO)[C@@H](O)[C@H](O)[C@H]5O)[C@@H]4[C@@]4(CO)O[C@@H]34)O[C@H]2C)cc1O`, the Potency result was “inactive”.

As for `CC1=CC(=O)C2C(C)(C)CC(O)CC2(C)C1CO` (stereo not given), the Potency entry is “inactive”.

On to `COc1ccc2c(c1)O[C@H](O[C@@H]1O[C@H](CO)[C@@H](O)[C@H](O)[C@H]1O)C(=O)N2`, for which the Potency result is “inactive”.

On to `CCOc1ccc(C(Nc2ccccn2)c2ccc3ccc(C)nc3c2O)cc1C` (stereo not given), for which the Potency entry is “inactive”.

Take `O=C(O)c1ccc(CCCc2ccc(OCCc3ccc(F)cc3)cc2)o1`: the Potency entry was “inactive”.

For the compound `COc1ccccc1CC(C(=O)O)N(C)C(=O)c1ccccc1` (stereo not given), the Potency entry was “inactive”.

On to `CC12CCC3C(C)(C)C(O)CCC3(C)C1Cc1c(oc(C(=O)O)cc1=O)O2` (stereo not given), for which the Potency result is “inactive”.

`C=C/C=C/[C@@H]1OC[C@H](/C=C/C=C/C)[C@H]1O`: the Potency entry was “inactive”.

Turning to `C/C=C(\C)C(=O)O[C@H]1[C@@H](O[C@]2(COC(=O)CC(C)C)O[C@H](COC(=O)C(C)C)[C@@H](OC(C)=O)[C@@H]2O)O[C@H](COC(C)=O)[C@@H](O)[C@@H]1O`, the Potency entry was “inactive”.

Consider `COc1cc(C2Oc3c(O)cc(CCCO)cc3C2CO)ccc1O[C@H]1O[C@H](C)[C@@H](O)[C@H](O)[C@@H]1O` (stereo not given in full), for which the Potency entry is “inactive”.

On to `COc1cc2c(Nc3ccc(Cl)c(Cl)c3F)ncnc2cc1OCC1C[C@@H]2CN(C)C[C@@H]2C1` (stereo not given in full), for which the Potency result was “inactive”.

Regarding `O=C(/C=C/c1ccc(O)cc1)O[C@H]1[C@@H]2C=CO[C@@H](O[C@@H]3O[C@H](CO)[C@@H](O)[C@H](O)[C@H]3O)[C@@H]2[C@@]2(CO)O[C@@H]12`, the Potency result was “inactive”.

Turning to `COc1c2c(c(C)c3c1C(=O)OC3)OC1(C)CC(O)C3(O)C(C)(C)OC(=O)CCC3(C)C1C2` (stereo not given), the Potency entry is “inactive”.

As to `C=C1CCC2[C@@](C)(C=O)CCC[C@]2(C)[C@H]1CC/C(C)=C/CO` (stereo not given in full), the Potency entry is “inactive”.

Regarding `COc1cc(/C=C/CO)ccc1O[C@@H]1O[C@H](CO)[C@@H](O)[C@H](O)[C@H]1O`, the Potency result is “inactive”.

Consider `CC(C)CC(=O)n1cc(C(N)=O)c(=O)cc1C(O)c1ccccc1` (stereo not given), for which the Potency entry is “inactive”.

In the case of `C[C@@H]1O[C@@H](O[C@H]2[C@H](O[C@H]3[C@H](O[C@H]4CC[C@@]5(C)C(CC[C@]6(C)C5CC=C5[C@@H]7CC(C)(C(=O)O)C[C@@H](O)[C@]7(C)CC[C@]56C)[C@@]4(C)CO)O[C@H](C(=O)O)[C@@H](O)[C@@H]3O)O[C@H](CO)[C@H](O)[C@@H]2O)[C@H](O)[C@H](O)[C@H]1O` (stereo not given in full), the activity, negative = inhibition is -2.21% [at 11.6 µM].
